What all share (parameters): species or system human, MV4-11 + K-562 + COLO205 + SK-N-BE2 + OVCAR-8
One test deals with ACVR2B. To be noted: read-out: apparent Kd; compound concentrations:100 nM and 1000 nM (sheet 'Samples'); n = 1.
The subject of a further test is CSNK1A1. As to conditions: read-out: apparent Kd; compound concentrations:100 nM and 1000 nM (sheet 'Samples'); n = 1.
The subject of another test is MAPK10. As to conditions: read-out: apparent Kd; compound concentrations:100 nM and 1000 nM (sheet 'Samples'); n = 1.
The subject of another test is MAPK11. As to conditions: read-out: apparent Kd, n = 1.
A further test deals with SYK. To be noted: read-out: apparent Kd; compound concentrations:100 nM and 1000 nM (sheet 'Samples'); n = 1.
The subject of the next test is CDK4. To be noted: read-out: apparent Kd; compound concentrations: 100 nM and 1000 nM (sheet 'Samples'), CATDS: 1.3251728133645901E-2; n = 1.
For a further test, the system named is ERBB3. As to conditions: read-out: apparent Kd, compound concentrations: 100 nM and 1000 nM (sheet 'Samples'), n = 1.
For a further test, the system named is LIMK1. As to conditions: read-out: apparent Kd, n = 1.
For another test, the system named is ADCK3. To be noted: read-out: apparent Kd, compound concentrations: 100 nM and 1000 nM (sheet 'Samples'), n = 1.
A further test concerns PIK3CG. As to conditions: read-out: apparent Kd, compound concentrations: 100 nM and 1000 nM (sheet 'Samples'), n = 1.
The test system of the next test is PIM2. As to conditions: read-out: apparent Kd; compound concentrations: 100 nM and 1000 nM (sheet 'Samples'), CATDS: 5.4743223774465499E-2; n = 1.
A further test deals with AURKA. To be noted: read-out: apparent Kd, n = 1.
Another test relates to BMPR1A. To be noted: read-out: apparent Kd, n = 1.
The test system of a further test is PKN3. As to conditions: read-out: apparent Kd, compound concentrations: 100 nM and 1000 nM (sheet 'Samples'), n = 1.
The next test relates to SIK3. To be noted: read-out: apparent Kd, n = 1.
Another test has as its system EPHB3. As to conditions: read-out: apparent Kd, n = 1.
In another test the test system is CDK7. As to conditions: read-out: apparent Kd, compound concentrations: 100 nM and 1000 nM (sheet 'Samples'), n = 1.
For the next test, the system named is ERCC2. As to conditions: read-out: apparent Kd, compound concentrations: 100 nM and 1000 nM (sheet 'Samples'), n = 1.
For another test, the system named is NUAK1. To be noted: read-out: apparent Kd; compound concentrations: 100 nM and 1000 nM (sheet 'Samples'), CATDS: 9.4682639487438207E-3; n = 1.
The subject of another test is STK10. As to conditions: read-out: apparent Kd, compound concentrations: 100 nM and 1000 nM (sheet 'Samples'), n = 1.
Setting [1] is: compound concentrations:100 nM and 1000 nM (sheet 'Samples').

Where two headings read alike, the source gives them in different places.

As to `Cc1cccc(-c2cc(-c3c[nH]nc3-c3ccccn3)ccn2)c1` [GW679395X], the potency estimated from few doses was 1.66 µM in the test on ACVR2B; 1.81 µM with CSNK1A1; 1.73 µM in the test on MAPK10; 1.35 µM with MAPK11 (setting [1]); 2.31 µM with SYK.

For `CC(C)c1nc(-c2cccc(NS(=O)(=O)c3ccccc3)c2)c(-c2ccnc(Nc3ccc4c(c3)CN(C)CC4)n2)s1` [GSK1649598A], the potency estimated from few doses is 1.4 µM in the test with CDK4; 1.14 µM with ERBB3 (CATDS: 1.39186209544408E-2); 0.0385 µM in the test with LIMK1 (compound concentrations: 100 nM and 1000 nM (sheet 'Samples'), CATDS: 7.0535341813333999E-2).

As for `COc1ccc(-n2cnc3c(N)ncnc32)cc1` [SKF-97236], the potency estimated from few doses in the test on ADCK3 (CATDS: 0.16598723814203101) is 0.922 µM.

Consider `O=C1N=C(NCCc2cccc(Cl)c2)S/C1=C\c1ccc2ncccc2c1` [RO4509201-000], for which the values for the potency estimated from few doses in the test with PIK3CG (CATDS: 5.9148900132827802E-2) and in the test with PIM2 were 1.37 µM and 1.82 µM, respectively.

On to `CCn1cc(-c2ccnc3[nH]c(-c4cccc(CN(C)C)c4)cc23)c(-c2ccc(NC(=O)N(C)C)cc2)n1` [GSK1070916], for which the potency estimated from few doses in the test with AURKA (setting [1]) was 0.197 µM.

Turning to `COc1cc(Nc2ccnc3cc(-c4ccncc4)ccc23)cc(OC)c1OC.Cl` [GW494610A], the potency estimated from few doses in the test on BMPR1A (compound concentrations: 100 nM and 1000 nM (sheet 'Samples'), CATDS: 3.04170421320503E-2) was 0.486 µM; in the test with MAPK11 (compound concentrations: 100 nM and 1000 nM (sheet 'Samples'), CATDS: 2.2230478875047501E-2), 1.61 µM; with PKN3 (CATDS: 0.111672357015452) it was 0.0241 µM; with SIK3 (compound concentrations: 100 nM and 1000 nM (sheet 'Samples'), CATDS: 4.52892719114492E-2) it was 0.16 µM.

As to `CNC1=NC(=O)/C(=C/c2ccc3ncccc3c2)S1` [RO4595949-000], the potency estimated from few doses in the test on PIK3CG (CATDS: 8.0370856047911096E-2) was 0.401 µM.

For `CCN(CC)CCOc1ccc(Nc2ncc3cc(-c4c(Cl)cccc4Cl)c(=O)n(C)c3n2)cc1` [SB-601273], the potency estimated from few doses was 0.538 µM with BMPR1A (setting [1]), 1.22 µM with EPHB3 (setting [1]), 1.11 µM in the test with LIMK1 (setting [1]) and 0.201 µM in the test on SIK3 (setting [1]).

Take `O=C1N=C(NCc2cccs2)SC1Cc1ccc2ncccc2c1` (stereo not drawn) [RO4629078-000]: the potency estimated from few doses is 0.7 µM in the test with AURKA (compound concentrations: 100 nM and 1000 nM (sheet 'Samples'), CATDS: 9.8241479768662494E-3); 0.112 µM in the test on CDK7 (CATDS: 2.7171532019021599E-2); 0.79 µM in the test with EPHB3 (compound concentrations: 100 nM and 1000 nM (sheet 'Samples'), CATDS: 9.3855974911044807E-3); 0.778 µM with ERCC2 (CATDS: 9.4373206529466905E-3); 0.771 µM in the test on NUAK1; 0.602 µM in the test on PKN3 (CATDS: 1.04428727598351E-2). The potency estimated from few doses in the test with STK10 (CATDS: 8.8435588705339796E-3) is 0.935 µM.

In the case of `CN(C)Cc1ccc(-c2ccc3c(Nc4ccc(Oc5ccccn5)cc4)ccnc3c2)o1` [GW567148X], the potency estimated from few doses in the test with CDK7 (CATDS: 2.45792325734666E-2) is 0.573 µM; in the test on ERCC2 (CATDS: 2.5327932043398099E-2), 0.534 µM; with PKN3 (CATDS: 1.7061922393971401E-2), 1.73 µM.

Turning to `CS(=O)(=O)c1ccc(-c2cnc(N)c(C(=O)Nc3ccccc3)n2)cc1` [VE-821], in the test on ADCK3 (CATDS: 0.149033723356022), the potency estimated from few doses is 1.37 µM.

Consider `Nc1nc(N)c2nc(-c3ccccc3)[nH]c2n1` [SKF-12778], for which the potency estimated from few doses in the test with AURKA (setting [1]) is 1.11 µM; with CSNK1A1 it was 0.972 µM; with MAPK10, 0.925 µM; in the test with SYK, 1.85 µM.

In the case of `Cc1cc(O)cc(C)c1/C=C/c1cncc(-c2nn[nH]n2)c1.Cl` [GW441806A], the potency estimated from few doses with BMPR1A (compound concentrations: 100 nM and 1000 nM (sheet 'Samples'), CATDS: 4.5522705937236799E-2) was 1.37 µM; in the test with ERBB3 (CATDS: 9.8413353572783496E-2) it was 0.174 µM; in the test on STK10 (CATDS: 4.0928454430712802E-2) it was 2.05 µM.

The values are drawn from publication PMC11062922 (Nature Chemical Biology, 2023).
